# Screening data from PubChem BioAssay.
# Compounds with a hit are over-represented: about 1.5% of the library has one in this group of screens.
# APE1 inh: blocks human APE1 abasic DNA cleavage; recombinant APE1, TAMRA/BHQ-2 abasic DNA cleavage fluorescence; P27695; Potency, µM (highest dose often 65.8 µM), for the others: top-dose activity change, negative = inhibition, actives largely listed as inhibitors; 350,000 compounds, 0.35% hits;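 note: potency is the fitted concentration of half-maximal effect; plate controls were vehicle for no effect and reference inhibitor for full effect; nearly all actives have a fitted effect of over 55% in size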
#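 APE1 at 0.75 nM final was preincubated with compound 15 min at room temperature, then 50 nM double-stranded THF abasic-site substrate (5'-TAMRA/3'-BHQ-2) was added. Fluorescence (ex 525/em 598 nm) was read kinetically; third-minus-first read gave activity.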
# RECQ1 helicase: RECQ1 (human) helicase inhibition; P46063; 240,000 compounds, 0.54% hits; Potency, µM (titrated, usually from 57.3 µM), for the others: at the highest dose activity, negative = inhibition, actives largely listed as inhibitors; RECQ1 DNA unwinding, red fluorescence kinetic read;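 note: potency is the fitted concentration of half-maximal effect; plate controls were vehicle for no effect and no enzyme for full effect; nearly all actives have a fitted effect of over 30% in size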
#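 50 nM RECQ1T1 preincubated 15 min with compound in Tris pH 8.0 buffer with MgCl2, DTT, Tween-20 and 2.5 ug/ml poly(dI-dC); started with 200 nM TAMRA/BHQ-2 forked duplex and 2 mM ATP. Unwinding read as fluorescence (525/598 nm), two reads 2 h apart.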
# BLM inh: inhibitors of human Bloom syndrome helicase BLM. recombinant BLM DNA unwinding, fluorescence dequenching. Potency, µM (series often up to 56.1 µM), for the others: at the top dose activity change, negative = inhibition, usual class: inhibitors. 350,000 compounds, 0.2% hits. P54132;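 note: potency is the fitted concentration of half-maximal effect; plate controls were vehicle for no effect and no enzyme for full effect; nearly all actives have a fitted effect of over 35% in size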
# PI5P4K alpha inh: blocks human PI5P4K alpha kinase activity; P48426; PI5P4Kalpha enzyme, ADP-Glo luminescence, 60 min; stronger effect = lower value; max response, %; 330,000 compounds, 1.2% hits; AID 652105; active = max response of -50% or lower; inconclusive = between -30% and -50%; inactive = -30% or higher; note: value at the top dose of about 77 µM
#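 Reactions run in 0.038 M HEPES pH 7.4, 0.28 mM EGTA, 0.1% CHAPS and 5% DMSO, with PI5P4Kalpha, substrate, compound and 5 microM ATP final, one hour at room temperature. Readout is ADP-Glo luminescence.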
# WRN helicase inh: blocks human WRN helicase | Q14191 | WRN helicase unwinding, fluorescent forked duplex, kinetic | Potency, µM (doses to about 114 µM), without a hit: at the top dose activity change, negative = inhibition, actives largely listed as inhibitors | 360,000 compounds, 0.46% hits | AID 651768; note: potency is the fitted concentration of half-maximal effect; nearly all actives have a fitted effect of over 55% in size
#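 WRN at 20 nM final preincubated with compound 15 min at room temperature; reaction started with 100 nM fluorophore/quencher forked duplex oligonucleotide and 2 mM ATP final. Unwinding followed kinetically by red fluorescence (ex 525, em 598 nm).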
# FEN1 inhibitor: blocks human flap endonuclease 1; P39748; Recombinant FEN1 flap cleavage, fluorescence, 15 min; Potency, µM (doses to about 114 µM), for inactives: top-dose activity change, negative = inhibition, usual class: inhibitors; 390,000 compounds, 0.35% hits; AID 588795; note: potency is the fitted concentration of half-maximal effect; nearly all actives have a fitted effect of over 65% in size
#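 Recombinant FEN1 (10 nM) was preincubated with pin-transferred compounds for 15 min at room temperature, then flap DNA substrate (50 nM final) was added. Plates were read at 0 and 15 min, and normalized concentration–response data were fitted to a four-parameter Hill equation.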
# Numbers without * were called inactive; i = inactive; ? = inconclusive; / = not tested or not shown; ! = not confirmed by another sample; [ ] = dose if it differs, or a comment. Unless noted, calls come from the whole dose curve; as a rule, active = well fitted curve in the direction sought with a large enough effect; inconclusive = small, poorly fitted or top-dose-only effect, or another doubt; inactive = no such curve, though single readings can be large; an effect the other way counts as inactive or inconclusive. Unless noted, % is set by controls: 0 for no effect and ±100 for the full control effect.
SMILES,APE1 inh,RECQ1 helicase,BLM inh,PI5P4K alpha inh,WRN helicase inh,FEN1 inhibitor
CC(C)(COCC1CO1)COCC1CO1 (configuration not stated),16%,22%,/,/,/,/
COC(=O)C1=Nc2ccccc2/C1=C\c1c(O)n(-c2ccc(Br)cc2)c(=O)[nH]c1=O,34%,5%,-5%,-102*,50µM*,-14%
CC(=O)O[C@H]1C[C@H](O[C@H]2[C@@H](O)C[C@H](O[C@H]3[C@@H](O)C[C@H](O[C@H]4CC[C@@]5(C)[C@H](CC[C@@H]6[C@@H]5C[C@@H](O)[C@]5(C)[C@@H](C7=CC(=O)OC7)CC[C@]65O)C4)O[C@@H]3C)O[C@@H]2C)O[C@H](C)[C@H]1O[C@@H]1O[C@H](CO)[C@@H](O)[C@H](O)[C@H]1O,3%,/,/,/,/,/
NCC1O[C@@H](O[C@H]2C(O)C(O[C@@H]3C(O[C@H]4OC(CO)C(O)C(O)C4N)C(N)CC(N)[C@H]3O)O[C@@H]2CO)C(N)C(O)C1O (some centres not stated),-8%,?,43%,/,/,/
CCc1ccc(-n2c(O)c(/C=N/N3CCCCC3c3cccnc3)c(=O)[nH]c2=O)cc1 (configuration not stated),6%,-3%,3%,4,-7%,17%
C=CCN1C(=O)NC(=O)/C(=C\c2ccc(-c3ccccc3[N+](=O)[O-])o2)C1=O,-8%,-3%,-4%,-53*,?,?
C[C@@H]1OC=C2[C@@H](O)[C@H]3O[C@H]3C(=O)[C@@]23[C@H]1[C@H]1C2=C([C@@H](O)[C@H]4O[C@@H]4C2=O)[C@@H]3O[C@@H]1C,-4%[12.4 µM],16%[11.5 µM],0%[12.4 µM],/,/,/
C=C/C(=C/C(=O)C[C@H](C)C[C@@H](C)CC[C@H](O)[C@H](C)C(=O)C[C@@H](O)[C@H](C)[C@@H](C)OC(=O)C[C@@H](O)C1=C(C)C(=O)OC1=O)CC,-4%[12.4 µM],i[11.5 µM],-17%[12.4 µM],/,/,/
C[CH2][Hg][S]c1ccccc1C(=O)O,20%,17%,-9%,22,-6%[11.6 µM],22µM*
C=CC[C@]1(O)CC[C@H]2[C@@H]3CCC4=CCCC[C@@H]4[C@H]3CC[C@@]21C,6%,/,/,/,/,/
Cc1cccc2c1=NC(=O)/C(=C/c1c(O)[nH]c(=O)[nH]c1=O)C=2,-2%,-2%,5%,-54*,50µM*,-11%
CC(C)CCCC(C)C1CCC2C3CC(O)[C@@]4(O)CC(O)CC[C@@]4(C)C3CC[C@@]12C (some centres not stated),21%,-7%,-14%,/,/,/
O=C(N/N=C/c1c(O)n(Cc2ccccc2)c(=O)[nH]c1=O)c1ccccc1O,6%,-5%,2%,-70*,?,?
Cl.Cl.Cl.Cl.Cl.Cl.N.N.N.N.NNNNN.NNNNN.O.O.[Ru].[Ru].[Ru],-3%,13µM*,25µM*,/,/,/
O=[N+]([O-])/C=C/c1c(Cl)cccc1Cl,/,/,/,-10,32µM*,-5%
Cc1nc(Cl)sc1C(=O)Nc1ccc2ccccc2c1,17%,i,-1%,2,4%,0%
COc1ccc(N2CC(C(=O)NCc3ccco3)CC2=O)cc1 (configuration not stated),?,i,-3%,-6,-11%,0%
CCc1ccc(N2C(=O)NC(=O)/C(=C/c3cccn3CCOc3ccc(C)cc3)C2=O)cc1,?,?,-14%,-24,-2%,1%
CCN1/C(=C\C=C\C2=[N+](CC)c3ccccc3C2(C)C)C(C)(C)c2ccccc21,32µM*,28µM*,7.9µM*,?,45µM*,45µM*
CCC1(C)OC(c2ccccc2)=C/C(=C/C=C2C(=O)NC(=O)NC2=O)O1 (configuration not stated),5%,8.9µM*,-23%,-16,?,-11%
CCCCC/C=C\C/C=C\C/C=C\C/C=C\CCCC(=O)O,?,2.2µM*!,?,/,/,/
C=CCN1CC[C@]23CCCC[C@H]2[C@H]1Cc1ccc(O)cc13,-6%,/,/,/,/,/
COc1ccc(-n2c(O)c(/C=C/C=Nc3ccccc3)c(=O)[nH]c2=O)cc1,11%,?,28µM*,8,?,-28%
C[C@@H]1O[C@@H](O[C@H]2CC[C@@H](O[C@H]3[C@H](O)C[C@H](c4ccc5c(c4O)C(=O)C4=C(C5=O)[C@@]5(O)C(=O)C[C@](C)(O[C@H]6CC[C@H](O[C@H]7C=CC(=O)[C@H](C)O7)[C@H](C)O6)C[C@@]5(O)C=C4)O[C@@H]3C)O[C@H]2C)C=CC1=O,-7%,-12%,-18%,/,/,/
O=C1C(Cl)=CC(=Nc2ccc(O)cc2)C=C1Cl,?,-5%,-5%,-98*,-17%,?
SMILES,APE1 inh,RECQ1 helicase,BLM inh,PI5P4K alpha inh,WRN helicase inh,FEN1 inhibitor
Cc1c(N=Nc2c(O)[nH]c(=S)[nH]c2=O)c(=O)n(-c2ccccc2)n1C,-2%,-21%,2%,-12,-12%,-1%
COc1nc(C)nc(Cl)c1NC1=NCCN1,25%,-11%,2%,3,-6%,20%
C=C[C@H]1CN2CC[C@H]1C[C@H]2[C@H](OC(=O)OCC)c1ccnc2ccc(OC)cc12,-2%,/,/,/,/,/
COc1ccc(C(=O)NCCn2cc(SC(C)c3ccccc3)c3ccccc32)cc1OC (configuration not stated),/,/,-12%,/,/,?
Cc1cc(C=C2C(=O)N(C)C(=S)N(C)C2=O)c(C)n1-c1ccncc1,-4%,25µM*,-9%,?,?,?
[O]=[Cr](=[O])([OH])[O][Cr](=[O])(=[O])[OH],25µM*!,13µM*,1µM*,/,/,/
O=C1NC(=O)N(Cc2ccco2)C(=O)/C1=C\c1cccn1CCOc1ccc(Cl)cc1,-9%,?,-21%,-54*,50µM*,-32%
c1ccc2c(c1)[IH]c1ccccc1-2,/,/,/,-1,-8%,50µM*
CN1C(=O)/C(=C/c2cccn2-c2ccc3ccccc3c2)C(=O)NC1=S,1%,?,-18%,-78*,-35%[57.1 µM],?
C=CCN1C(=O)/C(=C/c2ccc(N3CCOCC3)o2)C(=O)NC1=S,4%,0%,-17%,-8,-12%,-4%
C[C@@H](N)[C@@H](O)c1ccccc1,5%[21 µM],/,/,/,/,/
O=C(N/N=C/c1c(O)n(CCc2ccccc2)c(=O)[nH]c1=O)c1ccncc1,3%,-6%,-5%,-77*,-10%,-2%
O=C1NC(=O)C(=Cc2ccc3ccccc3c2)C(=O)N1,-3%,i,-1%,-79*,-25%,?
O=C(N/N=C/c1c(O)n(CCc2ccc(F)cc2)c(=O)[nH]c1=O)c1ccncc1,3%,-11%,-5%,-65*,-15%,-3%
Cc1ccc(/C=C2\C(=O)NC(=O)N(CC3CCCO3)C2=O)s1 (configuration not stated),?,2%,-6%,?,-20%,?
Oc1cccc(Cl)c1Cl,-6%,-7%,/,/,/,/
O=C(O)CCn1cc(C=C2C(=O)NC(=S)NC2=O)c(-c2ccccc2)n1,5%,i,5%,-91*,?,-19%
O=c1[nH]c(=O)n([C@H]2C[C@H](O)[C@@H](CO)O2)cc1/C=C/Br,18%,-2%,/,/,/,/
Oc1ccc(Cl)cc1Cl,3%,-13%,/,/,/,/
